Measurements taken from PubChem BioAssay (NCI).
The panel holds about 79,000 compounds, 15% with a hit somewhere; the sample as a whole holds those more often. Calls of active or inactive are those of the source. No stated cut-off is given here; in the data, active means growth inhibition above about 70%; inactive means the rest.

Legend:
[1] = NCI Yeast Anticancer Drug Screen. Data for the rad52 strain (AID 147);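 further: 0% = growth of vehicle-treated control cultures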; conditions: S. cerevisiae rad52 mutant growth inhibition, hits give high values
In short: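 Genetically altered yeast (DNA damage repair defect) treated with compound; inhibition calculated relative to vehicle.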

[2] = NCI Yeast Anticancer Drug Screen. Data for the wt1 strain (AID 149);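 further: 0% = growth of vehicle-treated wt1 cultures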; conditions: S. cerevisiae wt1 strain (SPY 50644) growth inhibition, hits give high values
In short: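 Yeast wt1 strain exposed to compounds; growth inhibition measured relative to vehicle-treated controls.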

[3] = NCI Yeast Anticancer Drug Screen. Data for the rad50EPP+ strain (AID 151);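 further: 0% = growth of vehicle-treated control cultures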; conditions: S. cerevisiae rad50 mutant strain, hits give high values
In short: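 Strain rad50EPP+; compound exposure; % growth inhibition vs vehicle.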

[4] = NCI Yeast Anticancer Drug Screen. Data for the mgt1 strain (AID 153); conditions: S. cerevisiae mgt1 mutant growth inhibition, hits give high values
In short: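 Read-out: yeast growth inhibition vs vehicle control. Strain mgt1, drawn from a panel altered in DNA damage repair or cell cycle control.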

[5] = NCI Yeast Anticancer Drug Screen. Data for the rad50 strain (AID 155);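 further: 0% = growth of vehicle-only cultures of the same strain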; conditions: S. cerevisiae rad50 strain growth inhibition, hits give high values
In short: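 Yeast carrying a defined DNA repair defect were exposed to test compounds, and growth was compared with vehicle-treated controls to give percent inhibition.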

[6] = NCI Yeast Anticancer Drug Screen. Data for the mec2-1 strain (AID 157); conditions: S. cerevisiae mec2-1 strain, hits give high values
In short: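 Cells of the genetically defined mec2-1 yeast strain are incubated with test compound. Inhibition of growth is calculated against vehicle-treated controls.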

[7] = NCI Yeast Anticancer Drug Screen. Data for the sgs1 mgt1 strain (AID 161);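 further: 0% = growth of cultures given vehicle only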; conditions: S. cerevisiae sgs1 mgt1 strain, hits give high values
In short: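 Test agents were incubated with a DNA-repair-mutant yeast strain. Growth was then read and compared against vehicle-treated controls.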

[8] = NCI Yeast Anticancer Drug Screen. Data for the CLN2oe strain (AID 163);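 further: 0% = growth of vehicle-only control cultures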; conditions: S. cerevisiae CLN2oe strain, hits give high values
In short: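 Strain altered in cell-cycle control, incubated with compound; growth compared to solvent-treated controls.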

[9] = NCI Yeast Anticancer Drug Screen. Data for the cln2 rad14 strain (AID 165);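 further: 0% = growth equal to vehicle treated cultures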; conditions: S. cerevisiae cln2 rad14 strain, hits give high values
In short: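 The screen exposed genetically defined yeast (cln2 rad14) to test compounds and scored growth inhibition relative to vehicle-treated controls.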

[10] = NCI Yeast Anticancer Drug Screen. Data for the bub3 strain (AID 167); conditions: S. cerevisiae bub3 mutant strain, hits give high values
In short: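 Compounds were applied to a genetically altered yeast strain carrying a cell-cycle control defect. Growth inhibition was scored against vehicle-treated controls.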

[11] = NCI Yeast Anticancer Drug Screen. Data for the wt2 strain (AID 169);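 further: 0% = growth of vehicle-treated yeast cultures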; conditions: S. cerevisiae wt2 strain growth inhibition, hits give high values
In short: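 Steps: yeast strain treated with compound; growth recorded; inhibition calculated relative to cultures given vehicle alone.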

[12] = NCI Yeast Anticancer Drug Screen. Data for the mlh1 strain (AID 171);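 further: 0% = growth of vehicle-treated control cultures of the same strain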; conditions: S. cerevisiae mlh1 strain growth inhibition, hits give high values
In short: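 Yeast screen: mutant strain plus compound, growth scored against vehicle control wells.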

[13] = NCI Yeast Anticancer Drug Screen. Data for the sgs1 strain (AID 173);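 further: 0% = growth of vehicle-only control cultures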; conditions: S. cerevisiae sgs1 mutant, hits give high values
In short: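 Inhibition of yeast growth served as the measure. The mutant strain was treated with each compound, and growth was normalised to cultures receiving vehicle alone.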

[14] = NCI Yeast Anticancer Drug Screen. Data for the mlh1 rad18 strain (AID 175); conditions: S. cerevisiae mlh1 rad18 strain growth inhibition, hits give high values
In short: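 Compound-treated yeast growth, normalised to vehicle controls. Strain bears defined DNA repair mutations.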

[15] = NCI Yeast Anticancer Drug Screen. Data for the rad18 strain (AID 177); conditions: S. cerevisiae rad18 mutant growth inhibition, hits give high values
In short: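 Inhibition values reflect reduced yeast growth compared with vehicle-treated controls, using a strain engineered with a DNA damage repair defect.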

[16] = at 5.0 µM (retest, dose inferred, filed as 0.5)
[17] = at 50.0 µM (retest, dose inferred, filed as 5.0)

Measured: growth inhibition

O=C1C=CC(=O)N1c1ccc2c(c1)Cc1cc(NC(=O)C(F)(F)F)ccc1-2
active: [1]; at 100.0 µM 74% | [3]; at 3.7 µM 73% | [3]; at 11.0 µM 88% | [3]; at 33.0 µM 91% | [3]; at 100.0 µM 88% | [4]; at 100.0 µM 77% | [5]; at 33.0 µM 71% | [5]; [17] 91% | [5]; at 50.0 µM 87.7% | [5]; at 100.0 µM 80% | [6]; [16] 87% | [6]; [17] 94% | [6]; at 50.0 µM 83.5% | [6]; at 100.0 µM 77% | [7]; [16] 71% | [7]; [17] 93% | [7]; at 50.0 µM 86.6% | [10]; [17] 90% | [10]; at 50.0 µM 84.6% | [12]; at 33.0 µM 73% | [12]; at 100.0 µM 85% | [13]; at 33.0 µM 79% | [13]; at 100.0 µM 82% | [14]; [16] 91% | [14]; [17] 93% | [14]; at 50.0 µM 86% | [15]; at 33.0 µM 76% | [15]; at 100.0 µM 82%
inactive: [1]; at 1.2 µM 12% | [1]; at 3.7 µM 24% | [1]; at 11.0 µM 42% | [1]; at 33.0 µM 60% | [2]; at 1.2 µM 6% | [2]; at 3.7 µM 15% | [2]; at 11.0 µM 27% | [2]; at 33.0 µM 39% | [2]; at 100.0 µM 60% | [3]; at 1.2 µM 29% | [4]; at 1.2 µM 11% | [4]; at 3.7 µM 20% | [4]; at 11.0 µM 31% | [4]; at 33.0 µM 57% | [5]; at 1.2 µM 13% | [5]; at 3.7 µM 24% | [5]; [16] 52% | [5]; at 11.0 µM 41% | [6]; at 1.2 µM 13% | [6]; at 3.7 µM 26% | [6]; at 11.0 µM 42% | [6]; at 33.0 µM 62% | [8]; at 1.2 µM 2% | [8]; at 3.7 µM 11% | [8]; at 11.0 µM 18% | [8]; at 33.0 µM 26% | [8]; at 100.0 µM 50% | [9]; [16] 10% | [9]; [17] 51% | [9]; at 50.0 µM 62.9% | [10]; at 1.2 µM -11% | [10]; at 3.7 µM -5% | [10]; [16] 57% | [10]; at 11.0 µM 7% | [10]; at 33.0 µM 21% | [10]; at 100.0 µM 39% | [11]; at 1.2 µM 7% | [11]; at 3.7 µM 21% | [11]; at 11.0 µM 37% | [11]; at 33.0 µM 55% | [11]; at 100.0 µM 67% | [12]; at 1.2 µM 16% | [12]; at 3.7 µM 32% | [12]; at 11.0 µM 54% | [13]; at 1.2 µM 18% | [13]; at 3.7 µM 37% | [13]; at 11.0 µM 63% | [15]; at 1.2 µM 17% | [15]; at 3.7 µM 29% | [15]; at 11.0 µM 53%
